G9a block: G9a (human) methyltransferase inhibition. Q96KQ7. G9a H3K9 monomethylation, AlphaScreen, 2 h. Potency, µM (series often up to 102 µM), most hits filed as inhibitors. 350,000 compounds, 8.8% hits. AID 504332; also: nearly all actives have a fitted effect of over 75% in size
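Signal arises when biotinylated H3K9 peptide, once monomethylated, bridges streptavidin donor and antibody-captured acceptor beads. Enzyme at 20 nM was preincubated 15 min with test compounds; peptide 500 nM and SAM 20 uM then reacted for 2 h.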
12-LOX inh: blocks human arachidonate 12S-lipoxygenase; Potency, µM (series often up to 108 µM), most hits filed as inhibitors; purified 12hLO, xylenol orange hydroperoxide absorbance; P18054; 580,000 compounds, 1.1% hits
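Purified human 12hLO (150 nM final) in 25 mM Hepes, 0.01% Triton X-100, pH 7.0 was preincubated 15 min at room temperature with compound. Then 40 uM arachidonic acid was added, 30 min. Hydroperoxide was read by Fe-XO absorbance ratio 573/405 nm.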
JMJD2A Tudor inh: JMJD2A Tudor domain (human) inhibition. Potency, µM (doses to about 114 µM), most hits filed as inhibitors. 390,000 compounds, 4.4% hits. AlphaScreen JMJD2A-Tudor / H3K4me3 peptide binding. AID 504339; also: nearly all actives have a fitted effect of over 50% in size
Target sequence (O75164 whole entry, looked up, the tested form may be a part): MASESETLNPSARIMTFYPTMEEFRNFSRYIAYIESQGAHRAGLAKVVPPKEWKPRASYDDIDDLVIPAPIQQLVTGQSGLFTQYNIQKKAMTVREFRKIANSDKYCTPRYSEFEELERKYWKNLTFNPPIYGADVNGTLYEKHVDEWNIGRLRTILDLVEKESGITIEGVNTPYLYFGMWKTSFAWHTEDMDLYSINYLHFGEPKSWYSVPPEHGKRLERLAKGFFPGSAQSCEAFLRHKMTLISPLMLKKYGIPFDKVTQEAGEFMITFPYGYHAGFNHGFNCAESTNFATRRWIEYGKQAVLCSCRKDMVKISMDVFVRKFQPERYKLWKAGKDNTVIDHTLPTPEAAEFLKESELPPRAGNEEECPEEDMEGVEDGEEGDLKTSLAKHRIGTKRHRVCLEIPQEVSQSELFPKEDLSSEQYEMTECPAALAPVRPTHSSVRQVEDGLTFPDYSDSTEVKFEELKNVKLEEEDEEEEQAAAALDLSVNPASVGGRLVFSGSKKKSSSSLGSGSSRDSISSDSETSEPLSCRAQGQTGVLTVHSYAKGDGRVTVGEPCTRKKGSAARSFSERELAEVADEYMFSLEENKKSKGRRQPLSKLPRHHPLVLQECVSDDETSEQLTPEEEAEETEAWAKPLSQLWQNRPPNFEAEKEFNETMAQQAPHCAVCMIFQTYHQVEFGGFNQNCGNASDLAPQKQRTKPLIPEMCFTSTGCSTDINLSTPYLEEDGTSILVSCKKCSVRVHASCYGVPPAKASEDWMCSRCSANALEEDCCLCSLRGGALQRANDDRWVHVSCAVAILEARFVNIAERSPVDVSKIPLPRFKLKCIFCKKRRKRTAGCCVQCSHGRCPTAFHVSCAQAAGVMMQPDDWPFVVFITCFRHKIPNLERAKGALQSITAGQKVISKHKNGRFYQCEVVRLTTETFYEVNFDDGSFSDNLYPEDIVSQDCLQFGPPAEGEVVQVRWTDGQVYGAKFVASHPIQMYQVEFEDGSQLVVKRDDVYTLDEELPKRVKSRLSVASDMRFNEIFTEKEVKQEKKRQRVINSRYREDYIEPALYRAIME
Sfp inh: blocks B. subtilis Sfp PPTase activity; Q9F4F7; 310,000 compounds, 3.5% hits; Potency, µM, hits mostly inhibitors; Biochemical Sfp PPTase activity, qHTS;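 also: the enzyme is Sfp with the accession as filed and its product quenches rhodamine fluorescence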
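Fluorescence-quenching assay with 15 nM Sfp, 5 uM rhodamine-CoA and 12.5 uM BHQ-2-labelled ybbR peptide in pH 7.6 Hepes/MgCl2 buffer. Enzyme was pre-incubated with compound for 15 min at room temperature. Rate was taken from the 30-min fluorescence change (525/598 nm).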
BAZ2B block: inhibitors of human BAZ2B bromodomain; Potency, µM (top dose mostly 114 µM), hits mostly inhibitors; 360,000 compounds, 4.4% hits; Q9UIF8; AlphaScreen BAZ2B-H3K14Ac peptide displacement; also: nearly all actives have a fitted effect of over 60% in size
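Inhibition is scored as reduced AlphaScreen emission. The BAZ2B/b-H3(5-23)K14Ac complex (50 nM each) in PBS pH 7.4, 0.01% Tween-20 meets compound (up to 110 uM) for 30 min at RT before bead addition.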
HP1b binding inh: HP1-beta chromodomain-methylated histone interaction inhibition | P83916 | AlphaScreen HP1-beta / biotin-H3K9me3 peptide binding | Potency, µM (series often up to 114 µM), most hits filed as inhibitors | 390,000 compounds, 0.56% hits | AID 540317; also: nearly all actives have a fitted effect of over 70% in size
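Compound inhibition of the preformed complex between 50 nM HP1-beta and 50 nM biotinylated H3K9me3 peptide was read by AlphaScreen. Buffer was PBS pH 7.4 with 0.01% Tween-20. Incubations ran 30 min at room temperature, with 10 ug/mL donor/acceptor beads.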
Sfp inh conf: confirmation of Bacillus subtilis Sfp PPTase inhibitors; shares compounds with Sfp inh; Potency, µM (series often up to 114 µM), hits mostly inhibitors; Sfp PPTase enzymatic assay, qHTS titration; 380 compounds, 79% hits
Sfp gel assay: Inhibits B. subtilis Sfp phosphopantetheinylation. 210 compounds, 20% hits. shares compounds with Sfp inh. purified Sfp, gel-based phosphopantetheinylation read-out. Potency, µM, most hits filed as inhibitors;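 active = potency below 100 µM; inconclusive = dose-dependent response but potency above 100 µM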;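 also: potency is an IC50 for inhibitors of Sfp transfer activity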
Numbers stand for hits; . = inactive; ? = inconclusive; / = not tested or not shown; ! = not confirmed by another sample; [ ] = dose if it differs, or a comment. Shown are actives, neighbours in structure and some others; about 8.7% of the full set was active somewhere. Unless noted, calls follow the shape of the dose curve; as a rule, active = well fitted curve in the direction sought with a large enough effect; inconclusive = small, poorly fitted or top-dose-only effect, or another doubt; inactive = no such curve, though single readings can be large; an effect the other way counts as inactive or inconclusive.

SMILES	G9a block	12-LOX inh	JMJD2A Tudor inh	Sfp inh	BAZ2B block	HP1b binding inh	Sfp inh conf	Sfp gel assay
CC(Cc1ccc(O)c(O)c1)(NN)C(=O)O (stereo not drawn)	/	?	/	50µM	/	/	47µM	.
CO/N=C(/C(=O)N[C@@H]1C(=O)N2C(C(=O)O)=C(CSC(=O)c3ccco3)CSC12)c1csc(N)n1 (stereo partly drawn)	?	/	/	56µM	/	/	47µM	6.2µM
CCN1CCN(Cc2ccc(CNC(=O)C(C)NC(=O)c3ccco3)cc2)CC1 (stereo not drawn)	/	.	/	/	/	/	/	/
CCN(CC)c1ccc(/C=N/NC(=O)C(O)(c2ccccc2)c2ccccc2)o1	28µM	/	/	7.1µM	.	/	12µM	/
CN(C)CCCSc1nc2ccccc2s1	14µM	.	.	35µM	?	?	?	/
c1cn2cc(CSC3CCCCC3)nc2s1	?	.	.	3.2µM	.	.	.	.
COc1ccc(C(=O)NCC2(COc3cnccn3)C[C@@H](O)[C@@H](O)C2)cc1 (stereo partly drawn)	/	.	/	/	/	/	/	/
CCN1CCCc2cc(CN(CCN3CCOCC3)C(=S)Nc3ccc(OC)cc3)ccc21	.	.	.	.	.	.	/	/
Cn1c(/N=C/c2c(O)ccc3ccccc23)nc2ccccc21	1.8µM	?	40µM	0.89µM	56µM	?	.	/
CCOc1ccc(-n2c(-c3ccccc3)nnc2-c2ccccc2)cc1	.	.	.	.	.	.	/	/
Cc1ccc(C(=O)NC(=S)Nc2ccc(-c3ccc(CO)o3)cc2)cc1	?	?	?	7.1µM	/	.	8.3µM	/
O=C(c1ccccc1)c1ccc(C(=O)N2CCN(c3nc4ccc(F)cc4s3)CC2)cc1	/	.	/	/	/	/	/	/
Cc1ccccc1NC(=O)CSc1nnc(-c2ccco2)c(-c2ccco2)n1	13µM	/	50µM	10µM	25µM	16µM	6.6µM	/
CCOc1ccc2nc(N3CCN(C(=O)CCS(=O)(=O)c4ccccc4)CC3)sc2c1	/	.	/	/	/	/	/	/
CC(NC(=O)c1sc2cc([N+](=O)[O-])ccc2c1Cl)C(C)(C)C (stereo not drawn)	1.6µM	32µM	50µM	7.9µM	.	6.3µM	0.53µM	0.69µM
C/C=C/c1ccc(OCCCCn2cncn2)c(OC)c1	?	?	7.1µM	1.1µM	32µM	.	.	.
COc1ccc(CNC(=O)CN2C(=O)C(c3ccccc3)Oc3cccnc32)cc1 (stereo not drawn)	.	.	.	.	.	.	/	/
O=C(Nc1ccc(F)cc1)C1=CC(=O)N2CCN=C2S1	1µM	/	/	0.56µM	?	/	12µM	/
COc1ccccc1NC(=O)c1c(NC(=O)CCC(=O)O)sc2c1CCCCC2	.	.	.	10µM	.	.	21µM	/
Cc1ccc(C(=O)NC(=S)NNC(=O)c2cccc([N+](=O)[O-])c2)cc1	/	?	.	.	.	.	/	/
O=C(Nc1ccccc1Oc1cccnc1)C1CCCN(C/C=C/c2ccccc2)C1 (stereo not drawn)	/	.	.	.	.	.	/	/
CCCNC(=O)CN1C(=O)NC(c2ccccc2OCC)C2=C1COC2=O (stereo not drawn)	/	.	/	/	/	/	/	/
CN(C)CCCN1c2ccccc2CCc2ccc(Cl)cc21	.[21.5 µM]	?	.	56µM!	?	.	?	.
CCOC(=O)C1=C(C)N=C2SC=C(CC(=O)N3CCCC3)N2C1c1cc(C)ccc1C (stereo not drawn)	/	.	/	/	/	/	/	/
O=C(CSc1nnc(-c2ccncc2)n1Cc1ccco1)OC1CCCCC1	.[12.7 µM]	.	.	14µM	.	.	53µM	.
SMILES	G9a block	12-LOX inh	JMJD2A Tudor inh	Sfp inh	BAZ2B block	HP1b binding inh	Sfp inh conf	Sfp gel assay
CCOc1cc(CNc2ccc(N(C)C)cc2)cc(Br)c1OCC(=O)NC(C)(C)C	5µM	.	40µM	3.5µM	14µM	14µM	?	?
Cc1ccc2c(c1)C(N1CCCC1=O)CC(c1ccco1)N2 (stereo not drawn)	10µM	?	.[11.4 µM]	40µM	.	.	26µM	.
O=c1c2c3nc4ccccc4nc3n(Cc3ccccc3)c2ncn1Cc1ccco1	?	?	.	2.8µM	50µM	.	5.9µM	/
C/C=C/c1ccc(OCCOc2cc(C=O)ccc2OC)c(OC)c1	.	?	.	.	.	.	/	/
CC(C)Cn1cc(NC(=O)NCc2ccccc2)c2ccccc2c1=O	?	.	.	/	.	.	/	/
COc1cc(C)ccc1OCCOCCOc1ccc(C)cc1[N+](=O)[O-]	.	.	.	.	.	.	/	/
COc1ccc(C(=O)C(C(=O)C(F)(F)F)C23CC4CC(CC(C4)C2)C3)cc1OC (stereo not drawn)	/	.	/	/	/	/	/	/
CC(C)[C@H](NC(=O)OC(C)(C)C)c1nnc(S(=O)(=O)Cc2c(F)cccc2Cl)o1	?	.	.	14µM	.	.	30µM	?
O=C(OCCN1CCCCC1)c1ccccc1Cl	?	.	.	.	.	.	/	/
CN(C)S(=O)(=O)c1ccc(-c2nc(C#N)c(N3CCN(c4ccccc4)CC3)o2)cc1	/	.	/	/	/	/	/	/
CO/N=C(\C(=O)N[C@@H]1C(=O)N2C(C(=O)[O-])=C(C[n+]3cccc4c3CCC4)CS[C@H]12)c1csc(N)n1	.[12.7 µM]	/	/	56µM	/	/	42µM	56µM
CCCc1ccc2oc(C(=O)N(Cc3ccncc3)CC3CCCO3)c(C)c2c1 (stereo not drawn)	.	.	.	.	.	.	/	/
Cc1ccc(-c2cc(C(=O)NCc3ccco3)c3ccccc3n2)s1	50µM	25µM!	.	2.8µM	?	.	47µM	?
O=C(Nc1ccccc1)Oc1ccc[nH]c1=O	?	?	.	6.3µM	?	.	21µM	.
O=S(=O)(NC(c1ccccc1)c1ccccn1)c1cccs1 (stereo not drawn)	/	.	/	/	/	/	/	/
O=C(/C=C/c1ccncc1)c1ccc(NC(=O)c2ccccc2F)cc1	14µM	/	56µM	5.6µM	50µM	.	53µM	/
COc1cccc(NC(=O)Nc2cccs2)c1	10µM	.	.	11µM	.	.	30µM	.
O=C(CN1C(=O)CC(c2ccco2)Sc2ccccc21)Nc1ccccc1F (stereo not drawn)	?	?	?	16µM	?	.	21µM	/
Cc1ccc(-n2c(CCC(=O)O)ccc2-c2cccs2)cc1	?	?	?	14µM	50µM	.	24µM	/
CCOc1ccc(Nc2nc(N)c(C(=O)c3ccc(OC)c(OC)c3)s2)cc1	/	.	/	/	/	/	/	/
CN(CC(=O)NC(=O)NCc1ccccc1)Cc1ccsc1	/	.	/	/	/	/	/	/
CN(Cc1ccc(F)cc1)c1ccc2ncc(Nc3ccc4c(c3)OCCO4)n2n1	/	.	/	/	/	/	/	/
Cc1ccc(NC(=O)Nc2ccccc2)c(=O)n1CC(=O)N1CCN(c2ccccc2)CC1	/	.	/	/	/	/	/	/
CN(C)C(=O)C(Sc1nncn1-c1ccccc1F)c1ccccc1 (stereo not drawn)	/	.	/	/	/	/	/	/
OC(C#Cc1ccccn1)c1cccs1 (stereo not drawn)	.[12.7 µM]	.	45µM	18µM	7.1µM	?	47µM	.
CC1CC(C)(C)Nc2c(O)cccc21 (stereo not drawn)	/	.	/	/	/	/	/	/

High-throughput results (PubChem)
